ALDH1A1 block = inhibitors of human aldehyde dehydrogenase 1A1 | Potency, µM (highest dose often 75.3 µM), for the others: at the top dose activity, negative = inhibition, hits mostly inhibitors | hit rate 7.3% among 220,000 | Purified ALDH1A1, NADH fluorescence, propionaldehyde substrate | AID 1030; active = well fitted inhibition curve with a large enough effect, not every such curve was filed as active; inconclusive = small, poorly fitted or top-dose-only effect, or another doubt; inactive = no such curve, though single readings can be large or run the other way;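 also: potency is read from the fitted curve at half-maximal effect; plate controls were no enzyme wells and a reference inhibitor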
Target sequence (P00352 whole entry, looked up): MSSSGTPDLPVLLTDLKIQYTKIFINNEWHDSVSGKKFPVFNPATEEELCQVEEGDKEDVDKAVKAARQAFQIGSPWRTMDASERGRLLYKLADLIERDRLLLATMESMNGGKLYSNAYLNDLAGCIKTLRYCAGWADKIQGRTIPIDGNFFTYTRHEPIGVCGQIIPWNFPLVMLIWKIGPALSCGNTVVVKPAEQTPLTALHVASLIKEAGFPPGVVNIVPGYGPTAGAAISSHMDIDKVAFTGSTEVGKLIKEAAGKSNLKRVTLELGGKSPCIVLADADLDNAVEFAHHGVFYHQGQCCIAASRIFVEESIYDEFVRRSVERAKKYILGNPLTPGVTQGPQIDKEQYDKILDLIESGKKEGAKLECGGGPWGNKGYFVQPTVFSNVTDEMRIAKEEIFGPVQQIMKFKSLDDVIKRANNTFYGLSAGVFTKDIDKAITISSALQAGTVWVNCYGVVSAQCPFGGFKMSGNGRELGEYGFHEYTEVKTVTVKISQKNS
GoLoco inh red = blocks human Gai1 binding to RGS12 GoLoco peptide, red readout; P63096; Gai1:RGS12 GoLoco peptide FP, rhodamine, 10 min; Potency, µM (highest dose often 61.6 µM), without a hit: at the highest dose activity, negative = inhibition, actives largely listed as inhibitors; hit rate 0.44% among 230,000; active = well fitted inhibition curve with a large enough effect, not every such curve was filed as active; inactive = no such curve, though single readings can be large or run the other way; also: potency is read from the fitted curve at half-maximal effect; % is scaled to controls: 0 for no effect and ±100 for the full control effect; nearly all actives have a fitted effect of over 30% in size
HPGD block = HPGD (human) dehydrogenase inhibition. purified HPGD, NADH fluorescence kinetic, PGE2 substrate. P15428. Potency, µM, inactives show at the top dose activity change, negative = inhibition, most hits filed as inhibitors. hit rate 4.3% among 150,000; active = well fitted inhibition curve with a large enough effect, not every such curve was filed as active; inconclusive = small, poorly fitted or top-dose-only effect, or another doubt; inactive = no such curve, though single readings can be large or run the other way; also: potency is read from the fitted curve at half-maximal effect; % is scaled to controls: 0 for no effect and ±100 for the full control effect
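20 nM HPGD preincubated 15 min at room temperature with compound in 50 mM Tris-HCl pH 8, 0.01% Tween 20. Started with 1 mM NAD+ and 30 uM prostaglandin E2; NADH fluorescence (360/450 nm) read 5 times over 30-s intervals, last minus first.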
HTT aggregate = mutant huntingtin aggregation inhibition. PC12 HttQ103-GFP aggregates, Acumen cytometry, 40 h. Potency, µM (highest dose often 46.1 µM), for the others: top-dose activity change, negative = inhibition, usual class: inhibitors. hit rate 1.1% among 220,000; also: potency is read from the fitted curve at half-maximal effect; % is scaled to controls: 0 for no effect and ±100 for the full control effect; nearly all actives have a fitted effect of over 60% in size
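Huntingtin Q103 exon 1–GFP aggregates in induced PC12 cells (100 nM tebufenozide) were quantified by cytometry from lysates, with compounds dosed in titration.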
PNC assembly inh = blocks assembly of the perinucleolar compartment; activity change (PNC), negative = inhibition, % at 10 µM; PC3M PTB-GFP, PNC prevalence imaging, 16 h; active compounds read low; AID 2417; hit rate 3.1% among 140,000;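 active = readout at or below -70, meaning at least 70% loss of cells showing the perinucleolar compartment, a nuclear body marking cancer cells; inconclusive = readout between -30 and a set limit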;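 also: plate controls were DMSO wells for no effect and camptothecin positive control wells for full effect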
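Read-out is percentage of cells bearing a perinucleolar compartment, from automated 20x imaging of fixed, Hoechst-stained PC3M PTB-GFP cells. Cells were seeded 4 h, then exposed 16 h to compound (23 nl of library stock) in duplicate plates.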
HTT cytoprotect = Huntington cell model cytoprotection by ATP luminescence. PC12 HTT-Q103 induced, cytoprotection, ATP luminescence, 40 h. Potency, µM (top dose mostly 56.4 µM), for the others: cytoprotection (ATP increase), hits mostly activators. hit rate 0.14% among 230,000. AID 1471; also: potency is read from the fitted curve at half-maximal effect; % of control where 0% means no effect; nearly all actives have a fitted effect of over 45% in size
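Stable PC12 Q103-GFP cells in serum-supplemented, phenol red-free DMEM; induction by tebufenozide at 100 nM final; compound dose series; cell viability quantified luminescently from ATP.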
The depositor's hits bear a star; ? = inconclusive; / = not tested or not shown; [ ] = dose if it differs, or a comment. In the library only some 11% were active in any assay of this set; here they are far more common. Unless noted, calls follow the shape of the dose curve; as a rule, active = well fitted curve in the direction sought with a large enough effect; inconclusive = small, poorly fitted or top-dose-only effect, or another doubt; inactive = no such curve, though single readings can be large; an effect the other way counts as inactive or inconclusive.

SMILES	ALDH1A1 block	GoLoco inh red	HPGD block	HTT aggregate	PNC assembly inh	HTT cytoprotect
COc1ccc(C/C(N)=N/OC(C)=O)cc1OC	9.6%	9.2%	-0.2%	9.0%	?	21.2%[0.074 µM]
O=C(O)C1CCN(S(=O)(=O)c2cccnc2)CC1	10.2%	-5.5%	1.7%	11.3%	25.6	21.9%
CC(C)=CC[N+]1(C)CCCCC1	5.9%	-2.7%	-3.4%	6.8%	15.4	5.5%[10 µM]
CCN(CC)c1ccc(C2CC(=O)Nc3cc(OC)c(OC)cc32)cc1 (stereo not given)	12.6µM*	-10.9%	-10.5%	-21.3%	28.4	-4.1%
CC(=O)Nc1ccccc1-c1nc2ccccc2nc1OCC(=O)c1ccc(Br)cc1	11.5%	2.1%	-8.0%	17.4%	?	-7.5%
CCN(CC)c1ccc(NC(=O)CN2CCN(CC(=O)Nc3ccc(F)cc3)CC2)cc1	-6.2%	-6.0%	1.4%	3.1%	8.7	-4.4%
Cc1ccc(NC(=O)Cn2nc(C)c([N+](=O)[O-])c2C)cc1C	20µM*	-0.8%	/	-17.1%[9.22 µM]	/	-10.1%
CCCCCC1=C2CNC(C)(C(=O)OC)C=C2C(C)C1=O (stereo not given)	-8.2%	-1.6%	-7.0%	/	/	20.0%
O=C1c2nc3ccccn3c2C(=O)N1Cc1ccccc1	17.8µM*	77.6%	?	-11.8%	29.0	-1.4%[10 µM]
Cc1cc(C(=O)NN)c2cc(Br)ccc2n1	?	-2.2%	-28.3%	-2.7%[9.22 µM]	-7.2	-4.1%
C=CCn1c(SCC(=O)N2CCCCC2)nc(O)cc1=O	6.6%	3.0%	0.316µM*	3.3%	44.4	2.6%
CCOc1ccc(S(=O)(=O)O)c2cccnc12	/	/	/	14.5%	/	-9.0%
O=C(Nc1ccc2[nH]c(=S)sc2c1)Nc1ccccc1F	1µM*	8.4%	/	12.7%[9.22 µM]	/	-10.7%[10 µM]
COc1ccccc1C(=O)N/N=C/c1cnc2ccccc2n1	5.7%	11.3%	-19.4%	-11.0%	109.7	/
CCOc1ccc(NC(=O)CSc2nc3ccccc3c(=O)n2CCCC(=O)N2CCCC2)cc1	10.4%	/	/	5.3%	19.2	-15.9%
COC(=O)Cc1nnc(NC(=O)c2ccccc2)s1	-32.4%	/	/	0.0%	-94.7*	-16.9%[0.074 µM]
NCCc1nnc(SCc2c(F)cccc2Cl)o1	?	2.3%	-28.3%	19.0%[9.22 µM]	-103.2*	-7.6%
O=C1N/C(=N\c2ccccn2)SC1Cc1ccc(Cl)cc1 (stereo not given)	3.7%	6.5%	/	-7.0%[9.22 µM]	/	17.1%[10 µM]
CN(C)c1ncc2nc(-c3ccccc3)c(=O)n(C3CC3)c2n1	?	7.6%	?	/	/	-80.9%
COc1ccccc1CN1CC[C@@]2(CCCN(C(=O)c3c(C)noc3C)C2)C1	-3.6%	2.5%	-13.6%	/	/	6.0%
CC(C)(C)NC(=O)[C@@H]1C[C@H]2CCCC[C@@H]2CN1C[C@H](O)[C@H](Cc1ccccc1)NC(=O)[C@@H](CC(N)=O)NC(=O)c1ccc2ccccc2n1	1.3%[20.9 µM]	6.5%[21.6 µM]	-6.4%	/	/	-43.2%[17.1 µM]
CCOc1ccc(C(=O)NC2CCN(S(C)(=O)=O)CC2)cc1	18.2%	4.0%	-2.8%	-4.5%	-86.9*	-1.4%
CCOC(=O)CN1C(=O)C(O)(CC(=O)c2ccc3c(c2)CCCC3)c2ccccc21 (stereo not given)	10µM*	9.3%	-4.0%	-5.7%	-4.0	9.4%[1.9 µM]
CCOC(=O)c1c(N)sc(N)c1C(=O)OCC	1.78µM*	13.1%	8.91µM*	20.4%	?	/
Cc1ccc2nc(/C(C#N)=C/c3ccc(-c4cccc([N+](=O)[O-])c4)o3)[nH]c2c1	?	17.2%	25.1µM*	?	?	-50.6%[10 µM]
Cc1noc2ncnc(Oc3ccc(Cl)cc3Cl)c12	12.1%	7.3%	/	21.1%	/	25.0%
CC(=O)N[C@@H](Cc1ccc(O)cc1)C(=O)O	-0.8%	10.7%	0.9%	6.4%	/	29.9%
O=C(Cc1ccc(-n2cccc2)cc1)NCc1cccs1	-2.8%	/	/	0.9%	-106.0*	-2.2%
O=c1c(CCc2ccccc2)nc2cnc(Oc3ccccc3)nc2n1C1CC1	11.2µM*	6.9%	/	/	/	-98.6%
C=Cc1ccccc1Cl	?	-17.8%	-7.1%	/	/	-19.3%

High-throughput results (PubChem BioAssay)
